Drawing on the supplement of paper PMC9262897, “Low-cost anti-mycobacterial drug discovery using engineered E. coli” (Nature Communications, 2022), this text covers growth for four molecules.

Counter-ions that a name gives are not always drawn. ± gives the standard deviation of the averaged measurements.

Experiment in all cases: growth (OD600 after 10 h); higher = more growth (less inhibition)
Assay [1] relates to E. coli TESEC Alr+ wild-type control. The conditions noted are these: compound 0.1 mM; raw OD600 reference: median of DMSO wells 0.241, cell-free background 0.041. Here is the method:
(§1)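 TESEC Mtb Alr E. coli, or the Alr+ wild-type control, in 384-well plates with Prestwick library compounds at 0.1 mM and 1% DMSO, across arabinose induction levels of 1E3 to 1E7 nM. Growth is read as OD600 after 10 h at 37 °C in triplicate biological replicates.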

For assay [2], the system named is E. coli TESEC Mtb Alr. The conditions noted are these: compound 0.1 mM. Here is the method:
as §1

A further assay concerns E. coli TESEC Mtb Asd. Conditions: compound 0.1 mM. Here is the method: (§2)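 TESEC E. coli strains in which the native enzyme is deleted and replaced by arabinose-inducible Mtb Asd, DapB, CysH or TrpD, each grown in its selective medium. Strains were screened against the Prestwick library at 0.1 mM and 1% DMSO in 384-well format at low and high arabinose induction. Growth is read as OD600 after 10 h in triplicate.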

Another assay concerns E. coli TESEC Mtb DapB. Conditions: compound 0.1 mM. The method, then: as §2
In assay [3] the test system is E. coli TESEC Alr+ wild-type control. Conditions: compound 0.1 mM; raw OD600 reference: median of DMSO wells 0.49, cell-free background 0.052. Here is the method:
(§3)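 TESEC Mtb Alr E. coli (ΔaraC ΔtolC ΔentC Δalr ΔdadX, arabinose-inducible Mtb Alr) or the Alr+ wild-type control strain, grown in defined M9-fructose medium without D-alanine in 96-well plates with Prestwick library compounds at 0.1 mM and 1% DMSO. Low Alr induction is 0.1 µM arabinose and high induction is 10 mM arabinose.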

In assay [4] the test system is E. coli TESEC Mtb Alr. Conditions: compound 0.1 mM. Here is the method: as §3
This is another data set of the same source.

Setting [5] is: arabinose 1000 nM, raw OD600 reference: median of DMSO wells 0.294, cell-free background 0.041.
The mark [6] stands for this setting: arabinose 10000 nM, raw OD600 reference: median of DMSO wells 0.264, cell-free background 0.041.
The mark [7] stands for this setting: arabinose 100000 nM, raw OD600 reference: median of DMSO wells 0.201, cell-free background 0.041.
Setting [8] is: arabinose 1000000 nM, raw OD600 reference: median of DMSO wells 0.193, cell-free background 0.041.
[9] abbreviates: arabinose 10000000 nM, raw OD600 reference: median of DMSO wells 0.146, cell-free background 0.041.
Where [10] appears, read: arabinose induction (level): High, raw OD600 reference: median of DMSO wells 0.331, cell-free background 0.041.
Setting [11] is: arabinose induction (level): Low, raw OD600 reference: median of DMSO wells 0.417, cell-free background 0.041.
The mark [12] stands for this setting: arabinose induction (level): High, raw OD600 reference: median of DMSO wells […], cell-free background 0.041.
The mark [13] stands for this setting: arabinose induction (level): Low, raw OD600 reference: median of DMSO wells 0.227, cell-free background 0.041.
[14] abbreviates: arabinose 100 nM, raw OD600 reference: median of DMSO wells 0.413, cell-free background 0.052.
[15] abbreviates: arabinose 10000000 nM, raw OD600 reference: median of DMSO wells […], cell-free background 0.052.

Consider `Clc1ccc(CCC(Cn2ccnc2)Sc2c(Cl)cccc2Cl)cc1` (configuration not stated) [Butoconazole nitrate], for which the growth in assay [1] came to 0.0548 ± 0.0082; in the assay with E. coli TESEC Mtb Alr [2] (setting [5]), 0.0578 ± 0.0014; in the assay on E. coli TESEC Mtb Alr [2] (setting [6]) it was 0.066 ± 0.0018; with E. coli TESEC Mtb Alr [2] (setting [7]), 0.0622 ± 0.00087; in the assay with E. coli TESEC Mtb Alr [2] (setting [8]) it was 0.0664 ± 0.00089; in the assay on E. coli TESEC Mtb Alr [2] (setting [9]), 0.0514 ± 0.0014. Besides, the growth was 0.0629 ± 0.00052 with E. coli TESEC Mtb Asd (setting [10]); 0.0669 ± 0.0063 in the assay with E. coli TESEC Mtb Asd (setting [11]); 0.0705 ± 0.0052 in the assay on E. coli TESEC Mtb DapB (setting [12]); 0.0712 ± 0.0093 in the assay with E. coli TESEC Mtb DapB (setting [13]); 0.0876 ± 0.003 in assay [3]; 0.1 ± 0.057 in the assay on E. coli TESEC Mtb Alr [4] (setting [14]). Moreover, the growth in the assay with E. coli TESEC Mtb Alr [4] (setting [15]) stood at 0.115 ± 0.013.
With `O=C(c1ccc(OCCN2CCCCC2)cc1)c1c(-c2ccc(O)cc2)sc2cc(O)ccc12` [Raloxifene hydrochloride], the growth stood at 0.0456 ± 0.0048 in assay [1]; 0.0454 ± 0.0038 with E. coli TESEC Mtb Alr [2] (setting [5]); 0.0428 ± 0.0024 in the assay with E. coli TESEC Mtb Alr [2] (setting [6]); 0.048 ± 0.0037 with E. coli TESEC Mtb Alr [2] (setting [7]); 0.0438 ± 0.002 in the assay on E. coli TESEC Mtb Alr [2] (setting [8]); 0.0448 ± 0.003 with E. coli TESEC Mtb Alr [2] (setting [9]). The growth with E. coli TESEC Mtb Asd (setting [10]) is 0.062 ± 0.0013; with E. coli TESEC Mtb Asd (setting [11]), 0.0566 ± 0.0034; in the assay on E. coli TESEC Mtb DapB (setting [12]), 0.0658 ± 0.014; with E. coli TESEC Mtb DapB (setting [13]) it was 0.0509 ± 0.0031; in assay [3], 0.04917 ± 0.00038; in the assay on E. coli TESEC Mtb Alr [4] (setting [14]), 0.41 ± 0.007. The molecule also displayed a growth in the assay on E. coli TESEC Mtb Alr [4] (setting [15]) of 0.0554 ± 0.0018.
Consider `Cc1cc(=O)n(-c2ccccc2)n1C` [Antipyrine], for which the growth turned out to be 0.252 ± 0.0043 in assay [1]; 0.294 ± 0.014 in the assay on E. coli TESEC Mtb Alr [2] (setting [5]); 0.257 ± 0.0094 in the assay on E. coli TESEC Mtb Alr [2] (setting [6]); 0.221 ± 0.013 in the assay on E. coli TESEC Mtb Alr [2] (setting [7]); 0.176 ± 0.0026 with E. coli TESEC Mtb Alr [2] (setting [8]); 0.1436 ± 0.0012 in the assay with E. coli TESEC Mtb Alr [2] (setting [9]). Further, the growth in the assay on E. coli TESEC Mtb Asd (setting [10]) was determined as 0.305 ± 0.04; with E. coli TESEC Mtb Asd (setting [11]), 0.371 ± 0.014; in the assay on E. coli TESEC Mtb DapB (setting [12]), 0.191 ± 0.0076; in the assay on E. coli TESEC Mtb DapB (setting [13]), 0.204 ± 0.0077; in assay [3], 0.474 ± 0.062; in the assay on E. coli TESEC Mtb Alr [4] (setting [14]), 0.412 ± 0.0087. In the assay on E. coli TESEC Mtb Alr [4] (setting [15]), this molecule showed a growth of 0.379 ± 0.026.
With `CCCCOc1ccc(C(=O)CCN2CCCCC2)cc1` [Dyclonine hydrochloride], the growth in assay [1] is 0.208 ± 0.004; in the assay on E. coli TESEC Mtb Alr [2] (setting [5]), 0.278 ± 0.0053; with E. coli TESEC Mtb Alr [2] (setting [6]), 0.252 ± 0.0069; with E. coli TESEC Mtb Alr [2] (setting [7]) it was 0.183 ± 0.0081; with E. coli TESEC Mtb Alr [2] (setting [8]) it was 0.143 ± 0.0049; with E. coli TESEC Mtb Alr [2] (setting [9]) it was 0.144 ± 0.0069. In addition, the growth is 0.269 ± 0.064 in the assay on E. coli TESEC Mtb Asd (setting [10]); 0.252 ± 0.01 in the assay with E. coli TESEC Mtb Asd (setting [11]); 0.149 ± 0.0069 with E. coli TESEC Mtb DapB (setting [12]); 0.176 ± 0.012 in the assay with E. coli TESEC Mtb DapB (setting [13]); 0.449 ± 0.034 in assay [3]; 0.408 ± 0.0048 in the assay on E. coli TESEC Mtb Alr [4] (setting [14]). Moreover, in the assay with E. coli TESEC Mtb Alr [4] (setting [15]), the growth was 0.355 ± 0.033.
